Screening data (PubChem BioAssay)
Only some compounds are listed: those with a hit (about 18% of all), similar ones and a draw of the others.
DT40 TDP1 no CPT: qHTS for Inhibitors of human tyrosyl-DNA phosphodiesterase 1 (TDP1): qHTS in cells in absence of CPT | DT40 Tdp1-/- hTDP1 cells, no CPT, ATP luminescence, 48 h | Potency, µM (highest dose often 46.2 µM), for the others: at the top dose activity change, negative = growth inhibition, most hits filed as inhibitors | 15% of 420,000 active; note: potency is the fitted concentration of half-maximal effect; nearly all actives have a fitted effect of over 55% in size
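No-CPT arm: Tdp1-/-;hTDP1 DT40 cells (400/well) plus compounds, incubated ≥48 hr at 37 °C. Readout CellTiter-Glo luminescence.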
LDHA block: inhibitors of human lactate dehydrogenase A. purified LDHA, NADH/diaphorase-resazurin fluorescence; hits give low values. activity change, % (values are at about 110 or 230 µM). 0.15% of 480,000 active. P00338; in the data active = activity change below about -30%; inconclusive = mostly about -25% to -30%;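 note: plate controls were DMSO wells for no effect and wells without enzyme for full effect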
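Enzyme activity of human lactate dehydrogenase 5 (2 nM; 0.06 mM NADH, 0.2 mM pyruvate, 5 min, RT) is measured via a resazurin/diaphorase fluorescence readout of residual NADH.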
RORg inh: blocks mouse ROR gamma transcriptional activity. 5.4% of 310,000 active. AID 2551. P51450. Drosophila S2 Gal4-RORgamma UAS-luciferase reporter, 20 h. Potency, µM (titrated, usually from 53.6 µM), for the others: at the highest dose activity change, negative = inhibition, most hits filed as inhibitors; note: potency is the fitted concentration of half-maximal effect; nearly all actives have a fitted effect of over 60% in size
Target sequence (P51450 whole entry, looked up, the tested form may be a part): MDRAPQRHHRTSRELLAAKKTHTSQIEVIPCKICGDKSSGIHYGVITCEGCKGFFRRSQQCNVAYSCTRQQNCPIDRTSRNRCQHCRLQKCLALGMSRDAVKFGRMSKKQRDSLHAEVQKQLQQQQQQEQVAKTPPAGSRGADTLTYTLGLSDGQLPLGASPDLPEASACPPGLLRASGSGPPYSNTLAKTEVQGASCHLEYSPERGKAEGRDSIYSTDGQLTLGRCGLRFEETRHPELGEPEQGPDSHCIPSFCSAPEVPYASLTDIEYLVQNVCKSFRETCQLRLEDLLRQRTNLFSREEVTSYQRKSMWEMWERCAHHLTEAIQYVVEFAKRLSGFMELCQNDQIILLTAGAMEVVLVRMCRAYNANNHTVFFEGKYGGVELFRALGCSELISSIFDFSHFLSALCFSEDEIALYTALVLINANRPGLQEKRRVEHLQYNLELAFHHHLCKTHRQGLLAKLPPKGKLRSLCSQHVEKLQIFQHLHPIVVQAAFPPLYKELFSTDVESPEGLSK
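Compounds are pin-transferred onto Drosophila Schneider cells expressing a copper-inducible Gal4–ROR gamma transactivation domain fusion. After 1 hr, copper sulfate is added to 700 uM final; luciferase is read 20 hr later.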
DT40 TDP1 CPT: growth inhibition of DT40 Tdp1-/-;hTDP1 cells with camptothecin (screen for TDP1 inhibitors) | chicken DT40 Tdp1-/-;hTDP1 cells + 20 nM CPT, ATP luminescence, 48 h | Potency, µM (doses to about 46.2 µM), without a hit: top-dose activity change, negative = growth inhibition, most hits filed as inhibitors | 12% of 420,000 active | AID 686979; note: potency is the fitted concentration of half-maximal effect; nearly all actives have a fitted effect of over 55% in size
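Chicken DT40 Tdp1-/- cells complemented with human TDP1, 400 cells/well, exposed to compounds plus 20 nM camptothecin for at least 48 h at 37 C; viability read as ATP content by CellTiter-Glo luminescence.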
IL-1B inflam inh: inhibitors of inflammasome signaling (IL-1 beta secretion) | THP-1 LPS/ATP IL-1B secretion, AlphaLISA, 16 h; hits give low values | activity change, % at 57.5 µM | 4.7% of 360,000 active; in the data active = activity change below about -50%; inconclusive = mostly about -30% to -49%
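Secreted IL-1B measured by AlphaLISA bead assay after 16 h compound exposure of THP-1 cells; compounds (final up to 57.5 uM) added 1 h before LPS (250 ng/mL) and ATP (1.25 mM) stimulation; lower signal means less secretion.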
Gal4-VP16 FLuc: Gal4-VP16 reporter inhibition counter-screen; Drosophila S2 Gal4-VP16 UAS-luciferase, luminescence, 20 h; Potency, µM (highest dose often 53.6 µM), without a hit: at the highest dose activity, negative = inhibition, most hits filed as inhibitors; 3.5% of 310,000 active;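 note: Gal4-VP16 expression switched on by copper sulfate through the metallothionein promoter; potency is the fitted concentration of half-maximal effect; nearly all actives have a fitted effect of over 50% in size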
An asterisk follows results filed as active; ? = inconclusive; · = not tested or not shown; ! = not active in a repeat. Unless noted, calls come from the whole dose curve; as a rule, active = well fitted curve in the direction sought with a large enough effect; inconclusive = small, poorly fitted or top-dose-only effect, or another doubt; inactive = no such curve, though single readings can be large; an effect the other way counts as inactive or inconclusive. Unless noted, % is set by controls: 0 for no effect and ±100 for the full control effect.

SMILES | DT40 TDP1 no CPT | LDHA block | RORg inh | DT40 TDP1 CPT | IL-1B inflam inh | Gal4-VP16 FLuc
Cc1ccc(C)c(N2CCN(C(=O)c3ccc4c(=O)n5c(nc4c3)CCCCC5)CC2)c1 | 16µM* | 3 | ? | 16µM* | ? | -2%
CCCOc1ccc(-c2c(C(=O)N/N=C/C3CCCCC3)nnn2-c2nonc2N)cc1 | 12µM* | -6 | ? | 26µM* | 8 | ?
c1ccc(N2CCN(c3nc4cc5c(cc4s3)OCCO5)CC2)cc1 | -20% | -7 | -34% | ? | -7 | -11%
COc1ccc(CC(=O)NC(=S)Nc2ccc(S(=O)(=O)NC(C)(C)C)cc2)cc1 | -11% | -2 | 13µM* | ? | 10 | -6%
O=C(NCc1ccc(N2CCCC2)nc1)c1cc(Cl)ccc1O | · | 5 | · | · | · | ·
CC(=O)Nc1ccc2nc(-c3cccs3)[nH]c2c1 | -18% | -9 | -27% | -10% | 18 | -9%
CCCCOc1ccc(CSCCNC(=S)Nc2ccccc2)cc1 | ? | -9 | 4.5µM* | 18µM* | -5 | 4.5µM*
CN(C)c1ccc(C(=S)N2CCCCC2)cc1Br | ? | -5 | 10µM* | 1% | -7 | -8%
Cc1ccc2nc(SCc3nc(-c4cccc(Cl)c4)no3)[nH]c2c1 | · | 7 | · | · | · | ·
COc1ccc(C2c3cc(OC)c(OC)cc3CC(=O)N2c2ccc(C)cc2)cc1 (stereo unspecified) | 21µM* | -3 | · | 13µM* | · | ·
CCCCCCCCN1C(=O)[C@H](CC(=O)NCc2ccccc2)C[C@@]2(C(=O)OCC)CCC=C12 | ? | -6 | · | ? | ? | ·
COc1ccc2[nH]cc(C(=O)CCl)c2c1 | 4.1µM* | -2 | 7.9µM* | 3.3µM* | -96* | 6.3µM*
O=C(NCC1CC1)c1cccc2c1C(=O)c1ccc(N3CCCC3)cc1S2(=O)=O | ? | -2 | · | ? | -13 | ·
CCc1nc2ccc(C(=O)Nc3cc(-c4ccccc4)ccc3OC)cn2c1N(CC)Cc1cccc(Br)c1 | ? | -7 | · | ? | ? | ·
COc1ccc(CN2CC[C@H]3C=CC[C@@H](C(=O)Nc4ccccc4)[C@H]3C2=O)cc1OC | 10µM*! | · | · | ? | · | ·
COc1ccc(N(CC(=O)Nc2ccccc2C(=O)N2CCCC2)S(=O)(=O)c2ccccc2)cc1 | 16µM* | 2 | 2% | 21µM* | 0 | -2%
Cn1c(=O)c2cc(C(=O)NC3CCCCCC3)sc2c2ccccc21 | 18µM* | -3 | · | ? | · | ·
CC(C)c1ccc(-c2csc(NC(=O)Cn3cnc4c3c(=O)n(C)c(=O)n4C)n2)cc1 | · | 5 | · | · | · | ·
CCSc1nsc(NC(=O)Nc2ccccc2F)n1 | 16µM* | -14 | ? | 18µM* | -93* | -9%
CCc1ccc(C(=O)c2c(N)c(-c3nc(-c4ccc5c(c4)OCO5)cs3)c3ccccn23)cc1 | -21% | -10 | · | -9% | · | ·
Cc1cc(C)nc(Nc2nc(C(N)Cc3ccc(F)cc3)cs2)n1 (stereo unspecified) | 21µM* | 8 | · | 15µM* | -8 | ·
Cc1ccc(OCC(=O)NNC(=S)NC(=O)c2cccs2)c(C)c1 | 16µM* | -1 | 10µM* | 16µM* | 68 | 11µM*
COCCCNc1nc2c(c(=O)n(C)c(=O)n2C)n1Cc1cccc(Br)c1 | · | 5 | · | · | · | ·
COc1ccc(/C=N/NC2=NS(=O)(=O)c3ccccc32)cc1 | 7% | 2 | ? | 6% | 12 | ?
Cc1ccn2c(NC3CCCC3)c(-c3ccsc3)nc2c1 | -25% | -7 | 11µM* | ? | 27 | 1%
COc1cccc(/C=C(/CCC(=O)O)c2nc3ccccc3s2)c1 | · | -15 | · | · | · | ·
O=C(c1ccncc1)c1ccc(N2CCN(C3CC(=O)N(Cc4cccs4)C3=O)CC2)cc1 (stereo unspecified) | 23µM* | 0 | 6% | 16µM* | -3 | ?
Cc1cc(C)n2ncc(-c3noc(C(=O)NC[C@@H](C)O)n3)c2n1 | · | 3 | · | · | · | ·
